The nature of assay [1]: Nuclear factor erythroid 2-related factor 2/antioxidant responsive element (Nrf2/ARE) small molecule agonists: qHTS cell viability counter screen in human keratinocytes (AID 1919968; active = well fitted curve in the direction sought with a large enough effect in the repeat runs; an effect the other way counts as inactive or inconclusive; note: nearly all actives have a fitted effect of over 55% in size). The gist of the method:
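Fluorescence read-out from CellTiter-Fluor after 1 h at 37 C. Wells held HaCaT-derived ARE-luciferase reporter cells (1,500/well) treated 23 h with DMSO-dissolved compounds. Run in the same wells as the luciferase agonist read.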

Assay [2] can be described thus: Nuclear factor erythroid 2-related factor 2/antioxidant responsive element (Nrf2/ARE) small molecule agonists: luciferase reporter gene qHTS assay in human keratinocytes (AID 1919969; note: nearly all actives have a fitted effect of over 35% in size). (Reporter assays use an easily measured gene product as a stand-in for the process of interest.)
Assay [3] addresses Gonadotropin-releasing hormone receptor (Homo sapiens) (UniProt P30968). The experiment in a line: Human gonadotropin-releasing hormone receptor (GnRHR) small molecule agonists, calcium flux assay in GnRHR-HEK293 cells (AID 1920063). Note: nearly all actives have a fitted effect of over 35% in size. The gist of the method: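 Calcium-dye fluorescence, Ex/Em=480/540, recorded every 1 sec over 3 min after compound addition to GnRHR-HEK293 cells. Cells had been seeded 18 hours earlier and dye-loaded for 1 hour at 37 C. Fifteen concentrations, triplicates.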
A general note: A change in cytosolic calcium serves as a functional read-out for many receptors and channels.

The target in assay [4] is KiSS-1 receptor (Homo sapiens) (UniProt Q969F8). The experiment in a line: Human kisspeptin (KISS1R) small molecule agonists, calcium flux assay in KISS1R-HEK293 cells (AID 1920064; active = well fitted curve in the direction sought with a large enough effect in the repeat runs; an effect the other way counts as inactive or inconclusive). A digest of the protocol: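 Calcium flux read-out: kinetic fluorescence at Ex/Em=480/540, 1 s intervals over 3 min, after pin-tool compound addition to dye-loaded KISS1R-HEK293 cells. Fifteen concentrations, triplicates.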
KiSS-1 receptor (Homo sapiens), sequence (Q969F8 whole entry, looked up): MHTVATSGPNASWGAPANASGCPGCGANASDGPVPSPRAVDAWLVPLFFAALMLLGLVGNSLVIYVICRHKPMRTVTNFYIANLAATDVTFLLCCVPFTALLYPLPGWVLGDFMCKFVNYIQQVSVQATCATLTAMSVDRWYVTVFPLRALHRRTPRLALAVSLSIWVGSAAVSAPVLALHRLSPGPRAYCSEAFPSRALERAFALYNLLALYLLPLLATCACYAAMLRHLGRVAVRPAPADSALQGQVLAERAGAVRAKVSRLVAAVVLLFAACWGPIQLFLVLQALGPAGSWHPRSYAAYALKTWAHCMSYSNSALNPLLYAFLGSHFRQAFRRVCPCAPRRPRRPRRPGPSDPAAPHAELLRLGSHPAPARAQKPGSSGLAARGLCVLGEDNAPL

Assay [5] is described as follows: G protein-coupled receptor (GPCR) small molecule agonists, calcium flux assay: HEK293 wild type cell line counter screen (AID 1920065). A digest of the protocol: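 Agonist mode; 18 h seeding at 37 C, 1 h dye load at 37 C; compounds pinned from DMSO, ATP as positive control; kinetic fluorescence 480/540 nm, 3 min, 1 s reads; 15 concentrations, triplicate.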
The nature of assay [6]: p53 small molecule agonists, cell-based qHTS assay with human liver microsomes (AID 1963577). The gist of the method: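 Compounds act here after metabolic activation: human liver microsomes and NADPH, both at 0.5 mg/mL final, were co-added to p53RE-bla cells. Incubation ran 16 h at 37 C, followed by LiveBLAzer detection.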
A general note: In qHTS, concentration-response curves come from the screen itself.

A short description of assay [7]: p53 small molecule agonists, cell-based qHTS assay with rat liver microsomes (AID 1963578). The gist of the method: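 Read-out is beta-lactamase reporter fluorescence (LiveBLAzer, 2 h, room temperature, dark) in p53RE-bla cells treated 16 h at 37 C with compound, rat liver microsomes and NADPH, both 0.5 mg/mL final.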
Assay [8] can be described thus: p53 small molecule agonists, cell-based qHTS assay with human liver microsomes: qHTS cell viability counter screen (AID 1963579). Note: nearly all actives have a fitted effect of over 45% in size. A digest of the protocol: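 Cells carrying the p53 response-element beta-lactamase reporter are treated for 16 h at 37 C with test compounds in the presence of human liver microsomes and NADPH (both 0.5 mg/mL final); ATP-based CellTiter-Glo luminescence then reports viability.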

Assay [9] in a line: p53 small molecule agonists, cell-based qHTS assay with rat liver microsomes: qHTS cell viability counter screen (AID 1963580). Note: nearly all actives have a fitted effect of over 45% in size. A digest of the protocol:
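Counter screen for cytotoxicity under metabolic activation: rat liver microsomes and NADPH, 0.5 mg/mL final each, added with compounds to p53RE-bla HCT-116 cells; 16 h at 37 C, then ATP luminescence read.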

Assay [10] can be described thus: p53 small molecule agonists, cell-based qHTS assay (AID 1963582; active = well fitted activation curve with a large enough effect in the signal ratio in the repeat runs, not every such curve was filed as active; the % refers to the signal ratio). A digest of the protocol:
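Fluorescence intensity read-out of a beta-lactamase reporter under a p53 response element. Cells were exposed to DMSO-dissolved compounds for 16 h at 37 C, then developed with FRET substrate for 2 h at RT.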

Assay [11] addresses 5-hydroxytryptamine receptor 2A (Homo sapiens) (UniProt P28223). As to the kind of experiment: 5-hydroxytryptamine receptor 2A (HTR2A) small molecule antagonists, cell-based qHTS assay (AID 1963586). Note: nearly all actives have a fitted effect of over 45% in size. The gist of the method:
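CHO cells stably expressing human HTR2A were plated for 18 h at 37 C, then loaded with calcium dye for 1 h. Compounds were preincubated 5 min at room temperature before DOI (4 nM solution) was added. Kinetic fluorescence was read for 3 min.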

Assay [12] shares this target. As to the kind of experiment: 5-hydroxytryptamine receptor 2A (HTR2A) small molecule agonists, cell-based qHTS assay (AID 1963587). Note: nearly all actives have a fitted effect of over 30% in size. A digest of the protocol: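 HTR2A-CHO cells, plated 18 h at 37 C/5% CO2, dye-loaded 1 h at 37 C; compounds in DMSO added by pin tool (agonist mode). Intracellular calcium flux read as kinetic fluorescence on FDSS over 2 min at 1 s intervals.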

Assay [13] deals with Muscarinic acetylcholine receptor M1 (Homo sapiens) (UniProt P11229). The experiment in a line: Cholinergic receptor muscarinic 1 (CHRM1) small molecule antagonists, cell-based qHTS assay (AID 1963588). Note: nearly all actives have a fitted effect of over 40% in size. Note: potency is the fitted concentration of half-maximal effect. The gist of the method:
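Compounds were tested at 15 concentrations in three independent runs. Dye-loaded CHRM1-CHO cells were exposed 5 min at room temperature before stimulation by acetylcholine added at 50nM. Intracellular calcium was read kinetically on FDSS for 3 min.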

For assay [14] the target is unchanged. As to the kind of experiment: Cholinergic receptor muscarinic 1 (CHRM1) small molecule agonists, cell-based qHTS assay (AID 1963589). Note: nearly all actives have a fitted effect of over 35% in size. The gist of the method:
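Calcium flux read-out: kinetic fluorescence at 1 sec intervals after pin-tool compound addition to dye-loaded CHRM1-CHO cells (human M1). Agonist mode; 15 concentrations tested in triplicate independent runs.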

Assay [15] in a line: cAMP Responsive Elements (CRE) small molecule agonists, cell-based qHTS assay (AID 1963590). The gist of the method: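 Beta-lactamase reporter readout: LiveBLAzer B/G FRET substrate, 2 h at room temperature, added after 3 h compound treatment of CRE-bla HEK 293T cells at 37 C/5% CO2.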
Assay [16] is described as follows: cAMP Responsive Elements (CRE) small molecule antagonists, cell-based qHTS assay (AID 1963591; active = well fitted inhibition curve with a large enough effect in the signal ratio in the repeat runs, not every such curve was filed as active; the % refers to the signal ratio). The gist of the method:
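HEK293T CRE-bla; 18 h preincubation; compound pin-transfer; NKH477 0.25 uM final, 3 h, 37 C; LiveBLAzer FRET substrate 2 h RT.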

Assay [17] concerns the target Beta-2 adrenergic receptor (Homo sapiens) (UniProt P07550). The experiment in a line: Adrenergic beta2 receptor (ADRB2) small molecule antagonists, cell-based qHTS assay (AID 1963592). Note: series mostly up to about 92 µM; nearly all actives have a fitted effect of over 50% in size. The gist of the method: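 Assay format: CHO-ADRB2 cells, 18-20hr seeding at 37C/5% CO2, then compound plus 1nM isoproterenol agonist mix for 0.5hr RT. Homogeneous time-resolved fluorescence cAMP detection after 1hr, expressed as 665/615 nm ratio.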

The target of assay [18] is D(2) dopamine receptor (Homo sapiens) (UniProt P14416). The experiment in a line: Dopamine D2 receptor (DRD2) small molecule agonists, cell-based qHTS assay (AID 1963594). Note: nearly all actives have a fitted effect of over 35% in size. The gist of the method:
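HEK293 cells stably expressing DRD2 were cultured 24 h at 37 C, then given Ro20-1724 (0.1 mM final) and compounds for 10 min at room temperature. NKH477 (200nM) was then added for 30 min. cAMP was read by HTRF.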

Assay [19] has the same target. The experiment in a line: Dopamine D2 receptor (DRD2) small molecule antagonists, cell-based qHTS assay (AID 1963595; active = well fitted inhibition curve with a large enough effect in the signal ratio in the repeat runs, with a control signal flat; the % refers to the signal ratio). The gist of the method:
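HEK293 cells stably expressing DRD2 were preincubated with 0.1 mM Ro20-1724, then with compound for 10 min at room temperature. Cells were stimulated with 200 nM NKH477 plus 12 nM quinpirole for 30 min, and cAMP was read by HTRF.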

Assay [20] can be described thus: p53 small molecule agonists, cell-based qHTS assay: qHTS cell viability counter screen (AID 1963581). Note: nearly all actives have a fitted effect of over 45% in size. A digest of the protocol: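 Cytotoxicity read-out: ATP-based luminescence (CellTiter-Glo, 30 min RT) measured in the same wells as the p53 reporter assay, HCT-116 p53RE-bla cells, 16 h compound exposure at 37 C.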

Eight compounds from PubChem BioAssay (Tox21) can be followed below.

A number with no mark means an inactive call. Records with an inconclusive call do not appear. Calls of active or inactive are those of the source. Unless noted, calls come from the whole dose curve.
% is set by controls: 0 for no effect and ±100 for the full control effect.

D(2) dopamine receptor (Homo sapiens), sequence (P14416 whole entry, looked up): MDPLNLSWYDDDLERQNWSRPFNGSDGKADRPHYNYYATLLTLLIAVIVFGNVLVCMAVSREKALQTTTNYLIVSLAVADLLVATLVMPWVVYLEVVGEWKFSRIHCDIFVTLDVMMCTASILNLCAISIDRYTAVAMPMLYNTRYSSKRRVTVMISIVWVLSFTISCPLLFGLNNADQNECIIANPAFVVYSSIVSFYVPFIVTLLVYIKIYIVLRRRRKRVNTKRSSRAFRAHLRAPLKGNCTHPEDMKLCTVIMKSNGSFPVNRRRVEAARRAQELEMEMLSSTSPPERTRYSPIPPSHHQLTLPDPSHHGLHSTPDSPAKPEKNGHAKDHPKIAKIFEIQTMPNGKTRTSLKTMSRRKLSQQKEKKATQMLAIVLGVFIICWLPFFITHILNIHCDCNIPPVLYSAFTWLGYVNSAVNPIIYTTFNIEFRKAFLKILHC
5-hydroxytryptamine receptor 2A (Homo sapiens), sequence (P28223 whole entry, looked up): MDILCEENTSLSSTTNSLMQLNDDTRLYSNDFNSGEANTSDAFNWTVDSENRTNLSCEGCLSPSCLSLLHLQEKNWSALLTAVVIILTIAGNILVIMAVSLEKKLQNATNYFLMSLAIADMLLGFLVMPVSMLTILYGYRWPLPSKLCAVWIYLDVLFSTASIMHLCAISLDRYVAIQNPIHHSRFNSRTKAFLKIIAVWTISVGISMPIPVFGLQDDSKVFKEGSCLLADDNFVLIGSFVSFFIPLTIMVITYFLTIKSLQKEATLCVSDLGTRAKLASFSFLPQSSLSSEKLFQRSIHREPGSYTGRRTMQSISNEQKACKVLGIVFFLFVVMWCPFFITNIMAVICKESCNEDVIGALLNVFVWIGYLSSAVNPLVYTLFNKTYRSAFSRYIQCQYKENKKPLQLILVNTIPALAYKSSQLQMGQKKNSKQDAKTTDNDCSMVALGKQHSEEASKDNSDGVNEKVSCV
Gonadotropin-releasing hormone receptor (Homo sapiens), sequence (P30968 whole entry, looked up): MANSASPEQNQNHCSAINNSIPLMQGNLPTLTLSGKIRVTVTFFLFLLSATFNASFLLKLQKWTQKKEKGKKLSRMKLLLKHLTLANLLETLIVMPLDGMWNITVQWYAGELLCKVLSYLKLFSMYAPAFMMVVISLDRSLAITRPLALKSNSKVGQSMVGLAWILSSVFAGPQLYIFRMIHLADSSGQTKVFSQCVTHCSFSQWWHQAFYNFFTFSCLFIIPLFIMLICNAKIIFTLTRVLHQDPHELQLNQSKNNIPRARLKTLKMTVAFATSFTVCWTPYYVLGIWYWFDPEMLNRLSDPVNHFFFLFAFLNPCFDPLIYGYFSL
Muscarinic acetylcholine receptor M1 (Homo sapiens), sequence (P11229 whole entry, looked up): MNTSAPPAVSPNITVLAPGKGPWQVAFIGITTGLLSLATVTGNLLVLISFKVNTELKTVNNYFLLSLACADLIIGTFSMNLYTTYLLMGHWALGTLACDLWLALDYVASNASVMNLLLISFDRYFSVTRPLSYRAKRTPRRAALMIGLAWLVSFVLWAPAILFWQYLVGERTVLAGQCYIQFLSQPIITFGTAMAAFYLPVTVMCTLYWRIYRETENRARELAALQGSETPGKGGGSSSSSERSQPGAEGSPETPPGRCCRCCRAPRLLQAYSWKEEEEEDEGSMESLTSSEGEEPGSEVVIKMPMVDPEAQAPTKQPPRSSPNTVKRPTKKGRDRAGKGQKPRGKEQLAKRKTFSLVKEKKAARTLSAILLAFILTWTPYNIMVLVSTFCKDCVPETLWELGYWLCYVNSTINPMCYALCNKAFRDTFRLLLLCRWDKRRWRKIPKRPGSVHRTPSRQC
Beta-2 adrenergic receptor (Homo sapiens), sequence (P07550 whole entry, looked up): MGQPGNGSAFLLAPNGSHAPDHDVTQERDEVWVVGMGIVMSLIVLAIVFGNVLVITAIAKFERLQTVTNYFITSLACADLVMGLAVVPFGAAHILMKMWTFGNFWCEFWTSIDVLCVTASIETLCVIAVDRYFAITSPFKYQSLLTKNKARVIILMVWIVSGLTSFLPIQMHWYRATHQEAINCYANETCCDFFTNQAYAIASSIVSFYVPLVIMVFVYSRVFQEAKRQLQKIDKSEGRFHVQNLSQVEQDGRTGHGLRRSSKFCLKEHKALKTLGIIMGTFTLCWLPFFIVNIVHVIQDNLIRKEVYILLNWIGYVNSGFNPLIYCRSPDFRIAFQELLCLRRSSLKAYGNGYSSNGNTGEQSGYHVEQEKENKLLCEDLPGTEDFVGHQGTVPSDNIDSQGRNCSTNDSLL

Take `CC1CCC(C(C)CS)CC1S` (centres undefined): the Potency result in [1], in [2], in [3], in assay [6], in [7] and in assay [8] was “inactive” each time. In addition, the Potency result in assay [9], in assay [10], in assay [11], in [12], in assay [13] and in assay [14] was “inactive” throughout. In addition, the Potency result in assay [15], in assay [16], in assay [17], in [18] and in assay [19] was “inactive” each time. Further, the result in [4] and in [5] was inactive.
As for `O[C@@H](COc1cccc2ncccc12)CN1CCN(C2c3ccccc3[C@@H]3[C@H](c4ccccc42)C3(F)F)CC1` (some centres undefined), the Potency result in assay [1], in assay [2], in [3], in [6], in assay [7] and in assay [8] was “inactive” each time. The Potency entry in [9], in [20], in assay [12], in [14], in [17] and in assay [18] was “inactive” in each case. For the same compound, in assay [19], the Potency entry was “inactive”. For the same compound, the outcome in assay [4] and in [5] was inactive. Besides, the Potency in assay [13] was 3.65 µM (active).
As to `CC(C)(O)CCC(C)(C)O`, the Potency result in assay [1], in assay [2], in assay [3], in assay [6], in assay [7] and in assay [8] was “inactive” each time. Also, the Potency result in assay [9], in [10], in assay [11], in assay [12], in assay [13] and in [14] was “inactive” throughout. Also, the Potency entry in [15], in [16], in [17], in assay [18] and in assay [19] was “inactive” each time. Besides, the result in assay [4] and in [5] was inactive.
For the compound `CCn1cc(C(=O)O)c(=O)c2cnc(N3CCCC3)nc21`, the activity change, negative = cytotoxicity in [1] is -0.789% [at 8.39 µM]; in assay [8] it was 17.3% [at 5.99 µM]; in [9], -0.816% [at 5.99 µM]; in assay [20] it was -0.227% [at 5.99 µM]. For the same compound, in assay [2], the activity, positive = activation is 0.384% [at 8.39 µM]. The activity change in [3] is -1.43% [at 5.22 µM, active compounds read high]. Besides, the activation in assay [4] was 2.91% [at 6.97 µM]; in assay [5] it was 0.533% [at 5.23 µM]; in [6] it was 10.8% [at 5.99 µM]; in assay [7] it was -0.037% [at 5.99 µM]; in assay [15], -3.86% [at 8.39 µM]; in [18] it was 1.32% [at 8.39 µM]. The activity change, negative = inhibition is -10.5% [at 8.39 µM] in assay [16], -0.194% [at 8.39 µM] in assay [17] and 2.86% [at 8.38 µM] in assay [19].
`CCCCCCCCCOC(C)=O`: the Potency entry in [1], in assay [2], in assay [3], in assay [6], in assay [7] and in assay [8] was “inactive” in each case. In addition, the Potency entry in assay [9], in assay [10], in [11], in assay [12], in assay [13] and in assay [14] was “inactive” in each case. The Potency result in assay [15], in [16], in assay [17], in assay [18] and in assay [19] was “inactive” throughout. For the same compound, the result in assay [4] and in assay [5] was inactive.
In the case of `O=C(O)c1cc(-c2ccc(F)cc2F)ccc1O`, the Potency result in assay [1], in assay [2], in assay [3], in assay [6], in [7] and in assay [8] was “inactive” throughout. The Potency result in [9], in [20], in [17], in assay [18] and in [19] was “inactive” in each case. Also, the outcome in [4] and in assay [5] was inactive.
`COc1cc(NS(=O)(=O)c2ccc(N)cc2)ncn1`: the Potency entry in assay [1], in assay [2], in [3], in [6], in assay [7] and in assay [8] was “inactive” in each case. The Potency result in assay [9], in assay [20], in assay [13], in [14], in assay [16] and in assay [19] was “inactive” throughout. Further, the outcome in assay [4] and in [5] was inactive.
Turning to `CCOC(=O)NNc1ccc(N(CC)CC(C)O)nn1` (centres undefined), the Potency result in assay [1], in [2], in [3], in assay [6], in [7] and in assay [8] was “inactive” each time. Also, the Potency entry in assay [9], in assay [10], in assay [11], in assay [12], in assay [13] and in assay [14] was “inactive” throughout. The Potency result in assay [15], in [16], in assay [17], in assay [18] and in [19] was “inactive” throughout. Further, the outcome in assay [4] and in assay [5] was inactive.
